TEAD-YAP inh: TEAD-YAP interaction inhibition; HEK-TIYL cells, TEAD-Gal4/YAP UAS-luciferase luminescence; inhibition, % at 9.12 µM; 640,000 tested, 1.4% active; AID 1259422; in the data active = inhibition above about 32%;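 note: 0% = median of test compound wells and 100% = reference inhibitor wells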
FBW7 activator: human FBW7 E3 ligase activation, primary screen; 650,000 tested, 0.13% active; Q969H0; normalized activity (activation), % at 26.1 µM; AlphaScreen FBW7–phospho-cyclin E peptide binding, activator screen; in the data active = normalized activity above about 1.9%;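 note: purified mutant Fbw7 with reduced substrate affinity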
GPR151 activ: human GPR151 activation; Q8TDV0; AID 1508602; PathHunter beta-arrestin GPR151 cells, luminescence; activation, % at 11.2 µM; 650,000 tested, 1% active; in the data active = activation above about 4.9%;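 note: 0% = median of compound wells and 100% = cells with positive control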
Target sequence (Q8TDV0 whole entry, looked up): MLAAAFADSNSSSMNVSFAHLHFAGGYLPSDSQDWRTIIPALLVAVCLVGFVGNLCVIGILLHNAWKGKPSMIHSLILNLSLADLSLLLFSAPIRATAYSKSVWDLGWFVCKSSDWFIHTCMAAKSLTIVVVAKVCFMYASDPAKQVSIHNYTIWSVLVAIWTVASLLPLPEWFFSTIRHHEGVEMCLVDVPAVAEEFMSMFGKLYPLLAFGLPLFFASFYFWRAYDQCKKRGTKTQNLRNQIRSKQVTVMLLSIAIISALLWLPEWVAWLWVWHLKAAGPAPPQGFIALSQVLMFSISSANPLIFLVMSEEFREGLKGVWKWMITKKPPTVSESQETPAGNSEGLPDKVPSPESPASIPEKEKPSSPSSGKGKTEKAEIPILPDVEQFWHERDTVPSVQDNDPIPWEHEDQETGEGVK
MITF inh: inhibitors of human MITF. AlphaScreen MITF homodimerization, bead proximity signal. inhibition, % at 2.6 µM. O75030. 650,000 tested, 0.91% active; in the data active = inhibition above about 50%;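 note: 0% = vehicle wells with protein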
MITF inh conf: human MITF inhibition, confirmation | shares compounds with MITF inh | AlphaScreen MITF homodimerization, biotin/His-MITF beads | inhibition, % at 2.6 µM | 4,700 tested, 16% active;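 active = inhibition above a cutoff derived from the DMSO control wells, cut at about 28% in these data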;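 note: 0% = MITF dimer wells with DMSO only; inhibitors lower the bead chemiluminescence by keeping MITF from dimerizing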
AlphaScreen DR: counter-screen: compounds optically interfering with AlphaScreen; shares compounds with MITF inh; AlphaScreen optical interference counterscreen, cell-free; IC50, µM; 480 tested, 6% active; call rule not given here
AS interf ctr: AlphaScreen optical interference, counter-screen; LysRS AlphaScreen counterscreen, signal interference, triplicate; shares compounds with MITF inh; inhibition, % at 2.6 µM; 4,700 tested, 7.6% active; AID 1259376;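 active = inhibition above a cutoff derived from the DMSO control wells, cut at about 30% in these data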
Numbers without * were called inactive; . = no result given. A selection: hits, their analogues and other compounds. The true share with any hit is near 3.4%.

SMILES	TEAD-YAP inh	FBW7 activator	GPR151 activ	MITF inh	MITF inh conf	AS interf ctr	others
N#CC1=C(N)Oc2c(oc(CO)cc2=O)C1c1cccc2ccccc12 (stereo not drawn)	2.0	0.1	0.6	14.7	.	.
O=C(O)c1ccccc1C(=O)Nc1cccc(Cl)c1	-6.2	0.0	0.8	0.0	.	.
Cc1nn(C)c(C)c1CCC(=O)N1CCN(c2ncccn2)CC1	-1.7	-0.1	-0.8	71.9*	9.2	13.9
COc1ccccc1C(=O)Nc1cccc(N2CCC(NCC3CCOCC3)CC2)c1	6.0	-0.2	-0.7	5.6	.	.
COc1ccc(C(=O)N(Cc2nc(-c3ccc(C)cc3)no2)C(C)C)cc1[N+](=O)[O-]	-10.9	0.1	0.6	54.9*	2.3	14.1
O=C(O)c1ccc(SC2CCCCC2)c([N+](=O)[O-])c1	27.9	0.5	0.2	21.6	.	.
CCOC(=O)c1ccc(Nc2ncnc3c2cnn3C)cc1	-16.9	0.1	-0.8	10.0	.	.
Cc1ccc(Cl)cc1NC(=O)CC(NCc1ccccn1)C(=O)O (stereo not drawn)	-2.3	-0.3	-0.5	101.4*	87.2*	100.3*
CCOC(=O)CCCCC(=O)c1[nH]c(=O)[nH]c1C	-3.5	-0.6	-1.5	115.4*	118.5*	98.6*
CCCN(CCC)CCCNC(=O)c1nn(-c2ccc(OC)cc2)c(=O)c2ccccc12	2.2	0.3	-1.9	14.5	.	.
O=C(CC(NCc1ccccc1)C(=O)O)Nc1cccc(C(F)(F)F)c1 (stereo not drawn)	-4.2	0.2	3.7	89.2*	8.1	8.4
CC(Nc1ccccc1)C(=O)N1CCc2ccccc21 (stereo not drawn)	-24.4	0.0	-0.7	9.3	.	.
CN1CCN(C2=CC(=[N+]3CCCCC3)CC(C)(C)C2)CC1	0.6	0.3	-0.9	7.0	.	.
CN(Cc1cc(Cl)c(O)c2ncccc12)C1CCCCC1	70.2*	-0.9	1.9	105.6*	103.6*	100.6*
O=C1NC(c2ccc(F)cc2)C(C(=O)c2ccco2)=C1O (stereo not drawn)	7.8	-0.1	1.3	3.8	.	.
COc1cccc(CN2CCC(CNc3ccc(-c4ccncc4)cc3)C2)c1 (stereo not drawn)	-6.0	0.0	-2.0	62.8*	61.4*	11.8	AlphaScreen DR=>6.48
O=C(NCc1cccs1)c1nn2c(C(F)(F)F)cc(-c3ccco3)nc2c1Br	-4.5	-0.2	-0.9	78.3*	4.9	19.6
O=C(OC1(C(F)(F)F)C(=O)Nc2cc3c(cc21)OCO3)c1ccc(Cl)nc1 (stereo not drawn)	-3.2	-0.3	0.4	81.4*	70.6*	-24.8	AlphaScreen DR=>7.12
Cc1ccccc1CNC(=O)Cn1c(=O)oc2ccccc21	3.5	-0.3	0.2	-6.1	.	.
Cc1ccc(S(=O)(=O)Nc2nc(O)c(C3=c4cc([N+](=O)[O-])ccc4=NC3=O)s2)cc1	-1.9	0.0	1.9	10.6	.	.
CC(C)(C)c1ccc(OCCNC(=O)c2ccccc2O)cc1	-1.2	-0.1	0.2	-17.6	.	.
COc1ccccc1CN1CCN(C(=O)c2cccnc2)CC1	-0.2	0.0	0.8	57.4*	5.8	-8.1
O=C(Nc1ccccc1)c1ccnc(-c2cccs2)c1	-2.1	-0.1	-1.1	40.5	.	.
COc1ccc(CN(C)C2CCN(C)CC2)c(C)c1C	-5.3	0.2	0.0	59.1*	-1.5	8.5
Cc1ccn2c(CNCc3cn4cccnc4n3)c(C(=O)N3CCCCCC3)nc2c1	6.3	-0.1	-0.1	-0.1	.	.
SMILES	TEAD-YAP inh	FBW7 activator	GPR151 activ	MITF inh	MITF inh conf	AS interf ctr	others
CC(=O)N(C(C)=O)c1cc(N2CCOCC2)c([N+](=O)[O-])cc1C	-3.0	0.2	-2.4	-8.7	.	.
O=C(c1ccccc1)c1ccc(OCCN2CCOCC2)cc1	-13.6	-0.1	-0.4	82.9*	2.0	4.0
COc1cc(CN2CCN(C(=O)c3ccc(F)cc3)CC2)cc(OC)c1O	-0.2	-0.1	-0.1	53.4*	-4.6	1.8
CC(=O)c1cc(C(=O)N2CC[C@H]3[C@H](CCCN3C(=O)C#Cc3ccccc3)C2)cs1	-1.1	-0.2	0.8	4.8	.	.
C=CCN1C(=O)/C(=C\c2ccc(-c3ccc(C(=O)O)cc3)o2)C(=O)NC1=S	0.2	-0.1	0.1	17.2	.	.
CCCN(C(=O)c1ccccc1)c1c(C)n(C)n(-c2ccccc2)c1=O	-15.0	-0.1	-1.1	-18.6	.	.
O=C(N/N=C/C=C/c1ccco1)c1ccncc1	5.0	-0.5	-0.3	67.5*	75.6*	-2.6	AlphaScreen DR=>6.48
CCOC(=O)c1sc(NC(=O)c2nn3c(c2Cl)NC(c2cccs2)CC3C(F)(F)F)c(C(=O)OCC)c1C (stereo not drawn)	-8.8	-0.1	1.5	68.1*	-8.8	-7.9
N[C@@H]1CC[C@H](C(=O)Nc2ccc3[nH]ncc3c2)C1	1.3	0.9	-1.6	9.5	.	.
O=C1C2C3C=CC(C3)C2C(=O)N1c1ccc2c(c1)CCC2 (stereo not drawn)	-4.6	0.1	0.3	79.4*	4.5	11.7
CNC(=O)CN1CCN(Cc2nc3ccc(OC)cc3[nH]2)CC1	3.2	-0.4	-0.2	79.6*	12.5	11.7
COc1ccc(O)c(CN2CCN(Cc3cccs3)C(CCO)C2)c1 (stereo not drawn)	-15.0	-0.1	-0.3	-5.0	.	.
CCCCN(C)CC(=O)Nc1cc(N(C)C)nc2ccccc12	3.6	0.0	1.0	24.4	.	.
CS(=O)(=O)Nc1ccc(-c2cnc3cccc(N(C(=O)c4ccccn4)C(=O)c4ccccn4)c3c2)cc1	-14.1	-1.4	-0.2	65.6*	35.9*	54.5*
CCOc1ccc(OCCCCN2CCNCC2)cc1	-19.6	0.0	-0.3	65.2*	11.4	11.8
Cc1ccccc1CSc1nc2[nH]ncc2c(=O)[nH]1	-7.0	0.0	0.1	4.8	.	.
CSc1ccc(CN2CCN(Cc3cccnc3)CC2)cc1	3.0	0.5	-0.3	85.8*	16.2	16.7
CC(Sc1nc2ccccc2o1)C(=O)O (stereo not drawn)	-25.4	1.5	-1.6	63.5*	3.0	9.9
Cn1c(=NC(=O)c2ccc(S(=O)(=O)N3CCc4ccccc4C3)cc2)sc2c3ccccc3ccc21	0.9	-0.1	-2.0	6.2	.	.
O=S(=O)(CCN1CCc2ccccc2C1)Oc1ccc(Br)cc1	9.5	0.0	0.8	-4.9	.	.
COc1cccc(-n2cc(-c3ccc4c(c3)OCO4)[nH]c2=O)c1	-10.0	-0.1	-0.6	4.4	.	.
CC(C)N1CCN(C(=O)c2ccncc2)CC1	1.3	-0.1	-0.8	78.0*	-2.7	-0.3
CC1(C)C2CCC1(C)C(NCC(O)COc1ccc(C#N)cc1)C2 (stereo not drawn)	4.5	-0.2	-0.5	76.8*	-18.4	-4.4
Cc1c(C(=O)N2CC(C)OC(C)C2)sc2nc(-c3ccc(F)cc3)cn12 (stereo not drawn)	-2.2	0.4	-0.6	19.3	.	.
CCN(CC)CCN(C)Cc1c(F)cccc1Cl	5.0	-0.1	0.8	56.5*	-4.7	0.4
O=C(CN1CCCCCC1)NC(c1ccccc1)c1ccccc1	-2.1	0.2	-0.4	54.2*	12.2	22.5
